Results from PubChem BioAssay (NCATS).
Records with an inconclusive call do not appear. Calls of active or inactive are those of the source. Calls follow the shape of the dose curve; as a rule, active = well fitted curve in the direction sought with a large enough effect; inconclusive = small, poorly fitted or top-dose-only effect, or another doubt; inactive = no such curve, though single readings can be large; an effect the other way counts as inactive or inconclusive.

Assays:
[1] = test system: Zika virus NS2B-NS3 protease (linked construct); test: Primary screen NINDS Rhodamine qHTS for Zika virus inhibitors (AID 1347160); also: % is scaled to controls: 0 for no effect and ±100 for the full control effect; nearly all actives have a fitted effect of over 55% in size
Summary of the method: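 Single-chain NS2B-NS3 protease, 25 nM, pH 8.0; compounds preincubated 15 min. Activity: Rhodamine110 release from 1.5 microM substrate over 15 min, room temperature, data fitted to 4-parameter Hill.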

[2] = Primary qHTS for inhibitors of nuclear receptor binding SET domain protein 2 (NSD2) in an isogenic RCH-ACV NSD2 p.E1099K mutant (9B) (AID 1645876); also: nearly all actives have a fitted effect of over 70% in size; also: potency is read from the fitted curve at half-maximal effect
[3] = Primary qHTS for inhibitors of nuclear receptor binding SET domain protein 2 (NSD2) in an RCH-ACV wild type WT cells (2C) (AID 1645877); also: nearly all actives have a fitted effect of over 70% in size; also: potency is read from the fitted curve at half-maximal effect
[4] = target: Glutathione peroxidase 1 (Homo sapiens) (UniProt P07203); test: Primary qHTS Assay for Inhibitors of Recombinant Selenoprotein Glutathione Peroxidase 1 (GPX1) (AID 1845191); also: nearly all actives have a fitted effect of over 65% in size
Summary of the method: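 GR-coupled readout: NADPH consumption tracked by fluorescence, ex 340/em 450 nm, at t=0 and after 15 min at RT. Final mix 10 nM GPX1, 1 mM GSH, 0.5 mM CHP, 0.5 mM NADPH, 100 nM GR, 0.01% BSA, following 30 min enzyme–compound preincubation.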

[5] = target: Phospholipid hydroperoxide glutathione peroxidase GPX4 (Homo sapiens) (UniProt P36969); test: Primary qHTS Assay for Inhibitors of Recombinant Selenoprotein Glutathione Peroxidase 4 (GPX4) (AID 1845192); also: nearly all actives have a fitted effect of over 65% in size
Summary of the method: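 Steps: GPX4 plus compound, 30 min RT; add GR/GSH/NADPH master mix; start with cumene hydroperoxide; read 340/450 nm fluorescence at 0 and 15 min. Finals were 200 nM GPX4, 1 mM GSH, 0.5 mM CHP, 0.5 mM NADPH, 100 nM GR.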

[6] = target: Luciferin 4-monooxygenase (Photinus pyralis) (UniProt P08659); test: Primary firefly luciferase (FLuc) qHTS assay for identification of artifact compounds. (AID 1845220); conditions: outcome: dose series up to 54.1 µM unless noted; also: nearly all actives have a fitted effect of over 60% in size
Summary of the method: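 Titrated compounds were incubated 15 min at RT, protected from light, with luciferin and ATP at 10 uM; reaction started with 10 nM FLuc, luminescence imaged at 5 min, and concentration-response fitted by Hill equation.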

[7] = Primary fluorescence-based thiol-reactive (MSTI) qHTS assay for identification of artifact compounds. (AID 1845221);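 also: thiol-reactive compounds lower the probe fluorescence signal; nearly all actives have a fitted effect of over 65% in size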
Summary of the method: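 One-hour, room-temperature, dark incubation of compound with 4 uM MSTI in PBS (pH 7.4, 2% DMSO) precedes a fluorescence read at 525 nm excitation, 598 nm emission; Hill-equation fitting yields concentration-response values.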

[8] = test system: Nanoluciferase (engineered Oplophorus gracilirostris luciferase); test: Primary Nanoluciferase (NLuc) qHTS assay for identification of artifact compounds. (AID 1845222);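 also: NLuc secreted into diluted conditioned medium of S16 cells; 0% = DMSO and -100% = no enzyme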
Summary of the method: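 qHTS format, against NLuc in S16 cell-conditioned medium. Nano-Glo substrate 1:100 was added after 15 min at room temperature. Luminescence was taken after a further 5 min.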

[9] = test system: CRL-7250; test: Cytotoxic Profiling of Annotated Libraries Using Quantitative High-Throughput Screening (AID 1296008); conditions: Five cell lines viability, CellTiter-Glo ATP luminescence, 48-72 h; max response: active compounds read low; also: nearly all actives have a fitted effect of over 60% in size; also: potency is read from the fitted curve at half-maximal effect; as to max response: % is scaled to controls: 0 for no effect and ±100 for the full control effect
Summary of the method: (§1)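 Cells exposed to compounds for 48 or 72 hr at 37 degrees Celsius. Viability read as ATP-coupled luminescence with CellTiter-Glo after 10 min at room temperature.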

[10] = test system: HEK293; test: as above; conditions: Five cell lines viability, CellTiter-Glo ATP luminescence, 48-72 h; max response: active compounds read low
Summary of the method: as §1

[11] = test system: HaCat; test: as above; conditions: Five cell lines viability, CellTiter-Glo ATP luminescence, 48-72 h; max response: active compounds read low
Summary of the method: as §1

[12] = test system: NIH3T3; test: as above; conditions: Five cell lines viability, CellTiter-Glo ATP luminescence, 48-72 h; max response: active compounds read low
Summary of the method: as §1

[13] = test system: C33A; test: Primary qHTS to identify gynecologic anti-cancer compounds using libraries of approved drugs and bioactive compounds (AID 1345084); conditions: Gynecologic cancer cell panel viability, ATPlite luminescence, 48 h; series mostly up to 57.5 µM; also: nearly all actives have a fitted effect of over 55% in size; also: potency is read from the fitted curve at half-maximal effect
Summary of the method: (§2)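 In this quantitative HTS, cell killing is estimated from loss of ATP-dependent luciferase light. Cells see five compound concentrations over a 48 h exposure.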

[14] = test system: CASKI; test: as above; conditions: Gynecologic cancer cell panel viability, ATPlite luminescence, 48 h; series mostly up to 57.5 µM
Summary of the method: as §2

[15] = test system: Es-2; test: as above; conditions: Gynecologic cancer cell panel viability, ATPlite luminescence, 48 h; series mostly up to 57.5 µM
Summary of the method: as §2

[16] = test system: Hek293T; test: as above; conditions: Gynecologic cancer cell panel viability, ATPlite luminescence, 48 h, control line for the selectivity index; series mostly up to 57.5 µM
Summary of the method: as §2

[17] = test system: OV90; test: as above; conditions: Gynecologic cancer cell panel viability, ATPlite luminescence, 48 h; series mostly up to 57.5 µM
Summary of the method: as §2

[18] = test system: PA-1; test: as above; conditions: Gynecologic cancer cell panel viability, ATPlite luminescence, 48 h; series mostly up to 57.5 µM
Summary of the method: as §2

[19] = test system: Tov-21-G; test: as above; conditions: Gynecologic cancer cell panel viability, ATPlite luminescence, 48 h; series mostly up to 57.5 µM
Summary of the method: as §2

[20] = test system: Tov112D; test: as above; conditions: Gynecologic cancer cell panel viability, ATPlite luminescence, 48 h; series mostly up to 57.5 µM
Summary of the method: as §2

Glutathione peroxidase 1 (Homo sapiens), sequence (P07203 whole entry, looked up): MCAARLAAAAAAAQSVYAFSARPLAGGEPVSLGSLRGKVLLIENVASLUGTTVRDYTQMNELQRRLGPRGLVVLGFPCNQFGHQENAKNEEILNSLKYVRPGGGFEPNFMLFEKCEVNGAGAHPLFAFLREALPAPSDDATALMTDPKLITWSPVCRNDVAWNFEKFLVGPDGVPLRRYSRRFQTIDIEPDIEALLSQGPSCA
Phospholipid hydroperoxide glutathione peroxidase GPX4 (Homo sapiens), sequence (P36969 whole entry, looked up): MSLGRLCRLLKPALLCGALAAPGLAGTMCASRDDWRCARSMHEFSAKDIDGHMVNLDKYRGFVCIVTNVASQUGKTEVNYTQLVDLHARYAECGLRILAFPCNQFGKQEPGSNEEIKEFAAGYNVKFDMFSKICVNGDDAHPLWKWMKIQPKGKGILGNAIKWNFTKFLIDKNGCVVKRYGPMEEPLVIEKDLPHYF

COc1ccc2c3c4n(c2c1)[C@@H](C=C(C)C)OOC(C)(C)C[C@@H]4N1C(=O)[C@@H]2CCCN2C(=O)[C@]1(O)[C@H]3OCC=C(C)C
inactive: Potency [1] | Potency [2] | Potency [3] | Potency [4] | Potency [5] | outcome [6] | Potency [7] | Potency [8] | outcome [9] | max response [10] -3.84% | max response [11] -11% | max response [12] 0.42% | Potency [13] | Potency [14] | Potency [15] | Potency [16] | Potency [17] | Potency [18] | Potency [19] | Potency [20]

CO[C@@H]1[C@H](O)[C@@H](O[C@@H]2C[C@H]3CC[C@@H]4C(CC[C@]5(C)[C@@H](C6=CC(=O)OC6)CC[C@]45O)[C@@]3(C)[C@H](O)C2)O[C@H](C)[C@@H]1O (some centres not stated)
inactive: Potency [4] | Potency [5] | outcome [6] | Potency [7] | Potency [8] | max response [12] 3.09%
active: Potency [2] 89.3 nM | Potency [3] 159 nM | Potency [9] 112 nM | Potency [10] 224 nM | Potency [11] 1780 nM | Potency [13] 199 nM | Potency [14] 1260 nM | Potency [15] 178 nM | Potency [16] 224 nM | Potency [17] 1000 nM | Potency [18] 199 nM | Potency [19] 178 nM | Potency [20] 89.1 nM

COC1C=CC23c4cc5c(cc4COC2(O)CN(C)C3C1)OCO5 (configuration not stated)
inactive: Potency [1] | Potency [2] | Potency [3] | Potency [4] | Potency [5] | outcome [6] | Potency [7] | Potency [8] | max response [9] -6.96% | max response [10] -0.372% | outcome [11] | max response [12] -0.709% | Potency [13] | Potency [14] | Potency [15] | Potency [16] | Potency [17] | Potency [19] | Potency [20]

C=CCN1CCC2(C)c3cc(O)ccc3C[C@H]1[C@H]2C
inactive: Potency [1] | Potency [2] | Potency [3] | Potency [5] | outcome [6] | Potency [7] | Potency [8] | max response [9] -1.35% | max response [10] -5.37% | max response [11] -10.4% | max response [12] 1.43% | Potency [13] | Potency [14] | Potency [15] | Potency [16] | Potency [17] | Potency [18] | Potency [19] | Potency [20]
